Hits are enriched below; roughly 3.5% of the tested compounds scored in any of these assays.
TEAD-YAP block – TEAD-YAP interaction inhibition. HEK-TIYL cells, TEAD-Gal4/YAP UAS-luciferase luminescence. inhibition, % at 9.12 µM. 640,000 compounds, 1.4% hits; in the data active = inhibition above about 32%
FBW7 activator – human FBW7 E3 ligase activation, primary screen; Q969H0; AlphaScreen FBW7–phospho-cyclin E peptide binding, activator screen; normalized activity (activation), % at 26.1 µM; 650,000 compounds, 0.13% hits; AID 1259310; in the data active = normalized activity above about 1.9%;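 note: purified mutant Fbw7 with reduced substrate affinity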
GPR151 ag – human GPR151 activation; Q8TDV0; PathHunter beta-arrestin GPR151 cells, luminescence; activation, % at 11.2 µM; 650,000 compounds, 1% hits; in the data active = activation above about 4.9%
MITF primary – human MITF inhibition, primary screen | AlphaScreen MITF homodimerization, bead proximity signal | inhibition, % at 2.6 µM | 650,000 compounds, 0.91% hits | AID 1259374; in the data active = inhibition above about 50%
Target sequence (O75030 whole entry, looked up): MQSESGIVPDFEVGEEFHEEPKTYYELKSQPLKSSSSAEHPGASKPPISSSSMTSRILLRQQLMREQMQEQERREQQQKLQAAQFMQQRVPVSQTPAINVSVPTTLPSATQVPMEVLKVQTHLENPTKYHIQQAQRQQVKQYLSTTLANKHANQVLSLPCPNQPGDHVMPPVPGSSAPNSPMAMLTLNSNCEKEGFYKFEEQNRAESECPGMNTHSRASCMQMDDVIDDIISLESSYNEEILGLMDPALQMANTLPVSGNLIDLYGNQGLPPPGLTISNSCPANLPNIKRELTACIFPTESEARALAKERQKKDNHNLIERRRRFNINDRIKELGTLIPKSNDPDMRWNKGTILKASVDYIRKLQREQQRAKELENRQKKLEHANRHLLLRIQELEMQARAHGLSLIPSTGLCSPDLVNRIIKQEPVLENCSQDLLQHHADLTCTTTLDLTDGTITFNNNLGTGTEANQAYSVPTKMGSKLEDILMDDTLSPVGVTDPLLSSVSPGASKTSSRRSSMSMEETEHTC
MITF confirm – confirmation of human MITF inhibitors | shares compounds with MITF primary | AlphaScreen MITF homodimerization, biotin/His-MITF beads | inhibition, % at 2.6 µM | 4,700 compounds, 16% hits;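 active = inhibition above a cutoff derived from the DMSO control wells, cut at about 28% in these data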;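 note: inhibitors lower the bead chemiluminescence by keeping MITF from dimerizing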
AlphaScreen DR – AlphaScreen optical interference, dose response counter-screen; IC50, µM; shares compounds with MITF primary; AlphaScreen optical interference counterscreen, cell-free; 480 compounds, 6% hits; AID 1259373; call rule not given here
AlphaScreen intf2 – AlphaScreen optical interference, counter-screen | shares compounds with MITF primary | LysRS AlphaScreen counterscreen, signal interference, triplicate | inhibition, % at 2.6 µM | 4,700 compounds, 7.6% hits;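 active = inhibition above a cutoff derived from the DMSO control wells, cut at about 30% in these data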
Each line names hits and unclear results; the compound was inactive in the other large screens (follow-up assays come after a bar, where shown); ! = not confirmed by another sample.

c1cncc(CNc2nc(Nc3ccc(N4CCOCC4)cc3)c3ncn(C4CCCCC4)c3n2)c1	MITF primary 51 | MITF confirm 84 | AlphaScreen intf2 inactive
COc1cc(C(=O)N2CCN(CC3CC=CCC3)CC2)cc(OC)c1OC (configuration not stated)	none
CC1CCN(CC(=O)Nc2ccc(N3CCCC3)cc2)CC1	MITF primary 54.9 | MITF confirm inactive | AlphaScreen intf2 inactive
C/C(=N\Nc1ccccn1)c1ccc(-n2ccnc2)cc1	none
CCOC(=O)C1=C(N)OC2=C(C(=O)CC(C)(C)C2)C1c1ccc(Br)cc1 (configuration not stated)	none
C=CCc1cc(C)ccc1OCCCN1CCCC1	MITF primary 55 | MITF confirm inactive | AlphaScreen intf2 inactive
N#CCCn1cc(CNCc2ccccc2)c(-c2ccccc2)n1	MITF primary 53.8 | MITF confirm inactive | AlphaScreen intf2 inactive
O=C(NC1CCCC1)C1c2ccccc2Oc2ccccc21	MITF primary 76 | MITF confirm inactive | AlphaScreen intf2 inactive
CN(C)CCS(=O)c1cc(-c2cn[nH]c2)ccc1NC(=O)[C@H]1Cc2cc(F)ccc2CN1 (some centres not stated)	MITF primary 56! | MITF confirm 72 | AlphaScreen DR inactive | AlphaScreen intf2 inactive
COc1ccc2c(c1)N(C(N)=S)C(C)(C)C=C2C	MITF primary 90 | MITF confirm 73 | AlphaScreen intf2 57
CCOc1ccccc1-c1nc(-c2ccc(Br)o2)no1	none
C=CCc1cccc(C=Nc2ccccc2O)c1O	none
CCn1c(C)nc2cc(C(=O)NNC(=O)COc3cccc(Br)c3)ccc21	MITF primary 86 | MITF confirm inactive | AlphaScreen intf2 inactive
Cc1ccc(OCCN2CC(C)OC(C)C2)c([N+](=O)[O-])c1 (configuration not stated)	MITF primary 75.6 | MITF confirm inactive | AlphaScreen intf2 inactive
C=CCc1cccc(Cl)c1OCCN1CCNCC1	MITF primary 56 | MITF confirm inactive | AlphaScreen intf2 inactive
O=C1NC(=S)NC(=O)C1=Cc1cc(Cl)ccc1OCc1ccc([N+](=O)[O-])cc1	none
CC(=O)C1C(c2ccc(C(F)(F)F)cc2)NC(=O)NC1(O)C(F)(F)F (configuration not stated)	none
COc1ccc(CN2CCN(C3CC4CCC3C4)CC2)cc1OC (configuration not stated)	MITF primary 63 | MITF confirm inactive | AlphaScreen intf2 inactive
COc1ccc(C2CCN(Cc3cccnc3)CC2)cc1	MITF primary 64 | MITF confirm inactive | AlphaScreen intf2 inactive
Cc1nn(C)c(C)c1S(=O)(=O)N(CC(=O)N1CCOCC1)c1ccc(C(C)C)cc1	none
CC1CCCN(S(=O)(=O)c2cn(C)c(=O)n(C)c2=O)C1 (configuration not stated)	none
CC(=O)c1ccc(N2CCN(Cc3cccs3)CC2)cc1	MITF primary 56 | MITF confirm inactive | AlphaScreen intf2 inactive
O=C1NC(=O)/C(=C/c2c(OCc3cnc(Cl)s3)ccc3ccccc23)S1	none
CC1(C)C(=O)OC(c2ccc(Br)cc2)C2(CCCCC2)C1=O (configuration not stated)	none
OC1CCN(c2ccnc3c(-c4ccc(F)c(Cl)c4)cnn23)CC1	none
COc1ccc(NC(=O)C(=O)NCCCOC(C)C)cc1	none
COc1cc(OC)c(OC)cc1CN1CCN(C2CCCC2)CC1	none
CCSCCOC(=O)C1=C(C)NC2=C(C(=O)CC(c3cccs3)C2)C1c1ccc(F)cc1 (configuration not stated)	none
CCc1ccc(C2C(C(=O)OCC3CCCO3)=C(C)NC3=C2C(=O)CC(C)(C)C3)cc1 (configuration not stated)	none
O=C(O)c1cc(NN=C2CCCC2)ccc1Cl	MITF primary 72 | MITF confirm 73 | AlphaScreen DR inactive | AlphaScreen intf2 inactive
Cc1cccc(Cl)c1OCCOCCNC(C)(C)C	none
Cc1occc1C(=O)N/N=C\c1ccccc1O	none
CCOC(=O)C1(Cc2ccc(OC)cc2)CCN(C(=O)c2oc(C)cc2C)CC1	none
CCOC(=O)C1CCN(C(=O)c2ccc(N3CC4CC(C3)c3cccc(=O)n3C4)c(NC(=O)c3ccc(C(C)(C)C)cc3)c2)CC1 (configuration not stated)	MITF primary 67 | MITF confirm inactive | AlphaScreen intf2 inactive
COc1ccc(CCNC(=O)CN2CCN(Cc3nc(-c4ccco4)cs3)CC2)cc1OC	MITF primary 69.7 | MITF confirm 28.1 | AlphaScreen DR inactive | AlphaScreen intf2 inactive
c1cc(-c2ccc3cnc(Nc4ccc(-n5cnc(N6CCOCC6)n5)cc4)nc3c2)co1	none
CC(C)(C)NC(=O)Cn1c(SCC(=O)NCCc2ccccc2)nc2ccccc21	none
Cc1ccc(-c2nnc3s/c(=C\c4ccco4)c(=O)n23)cc1	MITF primary 63.6 | MITF confirm 75.0 | AlphaScreen DR inactive | AlphaScreen intf2 inactive
CC1CCN(C(=O)COC(=O)c2ccc(Cl)c(N)c2)CC1	none
CCOc1ccc(NC(=O)Cn2cnc3sc(C)c(C)c3c2=O)cc1	none
COc1ccc(N(CC(=O)N2CCN(c3ccccc3OC)CC2)S(=O)(=O)c2ccccc2[N+](=O)[O-])c(OC)c1	none
c1csc(-c2nc3cnccn3c2NCc2ccc3c(c2)OCO3)c1	none
O=C(CN1CCC(NC(=O)NC2CCCCC2)CC1)Nc1ccccc1[N+](=O)[O-]	none
COc1cc(/C=C2\N=C(c3ccc(F)cc3)OC2=O)ccc1OCc1ccccc1Cl	MITF primary 73.2 | MITF confirm inactive | AlphaScreen intf2 inactive
Cc1ccc(NC(=O)c2c(NC(=O)C(C)(C)C)sc3c2CCCCC3)cc1	none
CCOC(=O)c1csc(NNC(=O)c2ccccc2)n1	none
CC(C)(C)C(=O)Nc1cccc(-c2nc3ncccc3o2)c1	none
CC1CCN(Cc2csc(N)n2)CC1	MITF primary 52.9 | MITF confirm inactive | AlphaScreen intf2 inactive
Cc1ccc2cc(CN(CCO)C(=O)c3ccc(Cl)cc3)c(=O)[nH]c2c1	MITF primary 54 | MITF confirm inactive | AlphaScreen intf2 inactive
O=C(/C=C/c1ccc2c(c1)OCO2)CC1(O)C(=O)N(Cc2ccccc2)c2ccccc21 (configuration not stated)	MITF primary 68 | MITF confirm inactive | AlphaScreen intf2 inactive
CCOc1ccc(CN(CCc2ccc3c(c2)OCO3)Cc2cccnc2)cc1	MITF primary 60 | MITF confirm inactive | AlphaScreen intf2 inactive
CCN1CCN(CC(=O)N/N=C/c2ccc(C(C)C)cc2)CC1	MITF primary 51.8 | MITF confirm inactive | AlphaScreen intf2 inactive
O=C(COc1ccccc1)N1CCN(c2ccc(Nc3ccccn3)nn2)CC1	none
C=CCNC(=O)c1cc([N+](=O)[O-])c(C)c([N+](=O)[O-])c1	none
CCOc1ccc(Oc2ccc(S(=O)(=O)NCCCN(C)C)cc2)cc1	none
C=CCNCCOc1ccc(C(C)(C)C)cc1C	MITF primary 51 | MITF confirm inactive | AlphaScreen intf2 inactive
CC1Cc2ccccc2N1C(=O)CN1CCC(O)(c2ccc(F)cc2)CC1 (configuration not stated)	none
COc1cc(OC)c(C(=O)OCCOc2ccc(Cl)cc2)cc1OC	none

From PubChem BioAssay
